Bioassay records as filed in PubChem BioAssay.
The list is not random: actives were taken first. Their share in the collection is about 9.7%.
M1 antag: antagonists of rat M1 muscarinic receptor; Muscarinic acetylcholine receptor M1 (Rattus norvegicus), P08482; CHO-M1 cells, Fluo-4 calcium, ACh EC80 antagonist mode; stronger effect = lower value; B-score at 10 µM; hit rate 3.4% among 64,000;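 active = calcium fluorescence response, raw or row-and-column corrected B-score, differing from the plate sample mean either way at a set confidence level, mostly lower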
M1 agonist: M1 muscarinic receptor agonists, primary screen, CHO-M1 cells, Fluo-4 calcium, agonist mode. Fluo-4 calcium fluorescence; stronger effect = higher value. Muscarinic acetylcholine receptor M1. hit rate 3% among 64,000. B-score at 10 µM;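 active = fluorescence rise, raw or as B-score row- and column-corrected plate score, outside the 99.7% band of its plate's samples, either direction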
WNV NS2B-NS3 inh: inhibitors of WNV NS2B-NS3 protease, primary screen, biochemical, fluorogenic substrate. fluorogenic substrate Ex360/Em465; stronger effect = lower value. hit rate 0.18% among 65,000. AID 577, 2007. z-score (test concentration not listed). Genome polyprotein (West Nile virus), P06935; in the data active = z-score below about -3
Target sequence (P06935 1371-1501 limits assumed): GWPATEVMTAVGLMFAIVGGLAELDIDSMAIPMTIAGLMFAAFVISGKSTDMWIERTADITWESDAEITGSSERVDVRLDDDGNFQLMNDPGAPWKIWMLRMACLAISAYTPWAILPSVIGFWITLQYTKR
Target sequence (P06935 1502-1679 limits assumed): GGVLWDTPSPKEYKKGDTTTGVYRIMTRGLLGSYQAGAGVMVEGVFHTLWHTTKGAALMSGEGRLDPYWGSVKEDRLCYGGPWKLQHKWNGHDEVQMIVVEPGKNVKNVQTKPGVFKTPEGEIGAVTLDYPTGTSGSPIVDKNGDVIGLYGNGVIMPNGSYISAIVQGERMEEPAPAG
BAP1 block: inhibitors of BAP1 deubiquitinase, primary screen, biochemical, Ub-AMC fluorescence, kinetic; recombinant BAP1, Ub-AMC hydrolysis fluorescence kinetic; stronger effect = lower value; hit rate 0.48% among 72,000; Ubiquitin carboxyl-terminal hydrolase BAP1 (Homo sapiens), Q92560; calls only at 20 µM;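 active = activity remaining at or below 50% of control, provided the compound also passes the data quality filters; inactive = the rest, including low values that fail the filters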
Abs 340nm: compound light absorbance at 340 nm, profiling panel, artefact control, biochemical, MLSMR library, data from PS, PMK, MK assays. compound absorbance at 340 nm, fold over control. fold change at 10 µM. 65,000 tested, under 10 active;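 active = at 10 µM dose, initial 340 nm absorbance at least 2 fold that of control wells; inactive = change under 2 fold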;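 also: initial absorbance extrapolated from kinetic A340 decline of NADH oxidation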
Fluor 339 460: intrinsic fluorescence of library compounds, ex339/em460 – biochemical, MLSMR library, data from DPM-DC assay, artefact control, profiling panel | compound autofluorescence, ex339/em460 nm, NADH buffer; stronger effect = higher value; 1 = no-compound wells, NADH background | fluorescence fold increase at 10 µM | hit rate 5.5% among 65,000;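 active = at 10 µM, mean starting fluorescence two-fold or more over control wells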;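 also: signal is the first read of a kinetic run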
M1 antag conf: rat M1 muscarinic receptor antagonists, confirmation, CHO cells, Fluo-4 calcium, duplicate; calcium response (max-min fluorescence) at 10 µM; hit rate 43% among 1,700; shares compounds with M1 antag; AID 677, 2007; ACh EC80 antagonism; stronger effect = lower value;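 active = calcium response below the same-plate mean of wells given acetylcholine alone at its 80%-effect dose, minus 3 SD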
mGluR4 antag: human mGluR4 response to M1 antagonist hits, M1 allosteric modulator project, cell-based, antagonist mode, secondary assay 1; shares compounds with M1 antag; AID 678, 2007; CHO-mGluR4 calcium flux, Fluo-4 fluorescence, glutamate EC80; stronger effect = lower value; hit rate 0.9% among 1,700; fluorescence response (max-min) at 10 µM;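 active = fluorescence response below the plate's average for near-maximal glutamate wells, less 3 SD of those wells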;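 also: raw unnormalized fluorescence span taken in the window right after glutamate addition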
A number is an active result; 0 = inactive; - = not tested or not shown.

SMILES	M1 antag	M1 agonist	WNV NS2B-NS3 inh	BAP1 block	Abs 340nm	Fluor 339 460	M1 antag conf	mGluR4 antag
CC(C)C(C(=O)Nc1ccccc1C(N)=O)N1C(=O)c2ccccc2C1=O (stereo not given)	-	-	-	0	-	-	-	-
CCOC(=O)CNC(=O)CSc1nc(NCc2ccccc2)nc(N(C)C)n1	-1.8	0	0	0	0	0	0	0
CC(=O)Oc1ccc2c(=O)c(-c3csc(C)n3)coc2c1	-	-	-	0	-	-	-	-
CCN(CC)c1ccc(NC(=O)c2cnc3ccccn3c2=O)c(C)c1	0	0	0	0	0	0	-	-
CCN(CC)CCOC(=O)C12CC3CC(CC(C3)C1)C2	-16.1	0	0	0	0	0	173	0
CCN(CC)CCCNC(=O)c1cc2c(-c3ccc(Cl)cc3)nn(C)c2s1	-6.6	0	0	0	0	2.1	0	0
O=C(c1ccccc1)c1ccc(OCC(O)CN2CCCCC2)cc1 (stereo not given)	-2.21	0	0	0	0	0	381	0
OC(COc1ccc(C2C=CCC2)cc1)CN1CCCCC1 (stereo not given)	-4.08	0	0	0	0	0	422	0
COc1ccccc1C1C=C(c2ccccc2)Nc2nnnn21 (stereo not given)	-	-	0	0	0	0	-	-
Cc1oc2ncnc(N)c2c1C	0	0	0	0	0	0	-	-
CCCCOC(=O)C1=C(C)NC(=O)NC1c1cccc(F)c1 (stereo not given)	-	-	-	0	-	-	-	-
CC1=C(C(=O)OCc2ccc3c(c2)OCO3)C(c2ccc([N+](=O)[O-])cc2)NC(=O)N1 (stereo not given)	-	-	-	0	-	-	-	-
CCOc1ccccc1N1CCN(CC(O)COc2ccc3c(C)cc(=O)oc3c2)CC1 (stereo not given)	-1.5	0	0	-	0	0	455	0
O=C(c1cccs1)N1CCN(C2CCN(Cc3ccccc3)CC2)CC1	-4.8	0	0	0	0	0	443	0
Clc1ccc(-n2nnnc2-c2ccccc2)cc1Cl	-2.6	0	0	0	0	0	0	0
CCCS(=O)(=O)N1CCCC(C(=O)NCCN2CCC(Cc3ccccc3)CC2)C1 (stereo not given)	-2.37	0	0	0	0	0	0	0
CC1=C(C(=O)OCCOC(C)C)C(c2ccc([N+](=O)[O-])cc2)C2=C(CC(C)(C)CC2=O)N1 (stereo not given)	-	-	-	0	-	-	-	-
CCSc1nnc(CNc2ccc(F)cc2)n1CC1CCCO1 (stereo not given)	0	0	0	0	0	0	-	-
Cc1cc(C(=O)CSc2nnnn2C)c(C)n1CCc1ccc(F)cc1	-2.13	0	0	-	0	0	0	0
O=C1c2cc(S(=O)(=O)N3CCOCC3)cc([N+](=O)[O-])c2-c2c1cc(S(=O)(=O)N1CCOCC1)cc2[N+](=O)[O-]	-	-	-	0	-	-	-	-
C=CCn1c(=N)n(CC(O)c2ccc(C)cc2)c2ccccc21 (stereo not given)	-	-	-	0	-	-	-	-
CCc1ccc(OCCNc2cc(Cl)ccc2[N+](=O)[O-])cc1	-	-	-	0	-	-	-	-
Cc1c(N(C)C)nc2ccccc2c1N	-2.3	0	0	0	0	0	0	0
CC(C)c1nc2oc3c(N4CCNCC4)ncnc3c2c2c1CCC2	-2.89	0	0	0	0	0	292	0
OCCN1CCN(Cc2cccc(Oc3ccc(Cl)cc3)c2)CC1	-2.87	0	0	0	0	0	378	0
SMILES	M1 antag	M1 agonist	WNV NS2B-NS3 inh	BAP1 block	Abs 340nm	Fluor 339 460	M1 antag conf	mGluR4 antag
Cc1oc(C(C)(C)C)cc1C(=O)NCCNc1c(Cl)cccc1[N+](=O)[O-]	-	-	-	0	-	-	-	-
O=C(CN1C(=O)c2cccc3cccc1c23)N1CCN(c2ccccc2)CC1	0	0	0	0	0	0	-	-
N#Cc1nc(-c2ccc(OCc3ccc(Cl)cc3)cc2)oc1NCc1cccnc1	0	0	0	-	0	0	-	-
O=C(Nc1ccc(N2CCOCC2)cc1)c1ccc2nc(-c3ccco3)c(-c3ccco3)nc2c1	0	0	0	-	0	0	-	-
COCc1cc(=O)n2[nH]c(-c3cccc(Br)c3)cc2n1	0	0	0	0	0	0	-	-
COC(=O)c1ccc(COc2cccc(OC)c2)o1	-2.4	0	0	0	0	0	0	0
Cn1c(=O)[nH]c(=O)c2c1nc(SCCO)n2CCc1ccccc1	-	-	-	0	-	-	-	-
Cc1cc(OCC(=O)Nc2ccc(S(=O)(=O)N3CCN(C)CC3)cc2)cc(C)c1Cl	-1.7	0	0	0	0	0	377	0
CCOc1cc(S(=O)(=O)N2CC=C(c3ccc(F)cc3)CC2)c(OCC)cc1-n1cnnn1	0	0	0	0	0	0	-	-
O=C1CCCC2=C1C(c1cccc(Br)c1)Nc1ccc(C(=O)c3ccccc3)cc1N2 (stereo not given)	-	-	-	0	-	-	-	-
COC(=O)C1=C(NC(=O)c2ccc(C(C)(C)C)cc2)CCS1	-	-	-	0	-	-	-	-
CCn1c(CNc2ccccc2Cl)nnc1SCC(=O)OC1CCCCC1	-4.7	0	0	0	0	0	370	0
Cc1cc2nc(SCCN3CCCC3)[nH]c2cc1C	-1.91	0	0	0	0	0	0	0
CCC(C)c1ccc2oc(-c3ccc(NC(=O)Cn4cnc5c(=O)n(C)c(=O)n(C)c54)cc3)nc2c1 (stereo not given)	0	0	0	-	0	3.7	-	-
CCN1CCN(CCCNC(=O)c2cc3cc4ccc(OC)cc4nc3o2)CC1	-3.9	0	0	-	0	5.2	0	0
O=C(Cn1c2ccccc2c(=O)c2ccccc21)Nc1ccc(OCc2ccccc2)cc1	-	-	-	0	-	-	-	-
O=C(NCCCN1CCC(Cc2ccccc2)CC1)C1CC(=O)N(C2CCCC2)C1 (stereo not given)	-3.32	0	0	0	0	0	508	0
Cc1cc(N2CCN(C/C=C/c3ccccc3)CC2)n2ncnc2n1	-1.57	0	0	0	0	0	0	0
CCOc1ccc(-c2noc(CCC(=O)O)n2)cc1	-0.87	0	0	0	0	0	0	0
COc1ccc2cc3cc(C(=O)NCCN4CCN(Cc5ccccc5)CC4)oc3nc2c1	-2.2	0	0	-	0	5.2	486	0
O=C1C(Cl)=C(N2CCN(c3ccccc3)CC2)C(=O)N1c1cccc(Cl)c1	-	-	-	0	-	-	-	-
CC(C)COc1ccc(C(=O)CCN2CCCCC2)cc1	-6.98	0	0	0	0	0	278	0
Cc1nc2sc3c(c2c2nnc(SCC(=O)NCc4ccco4)n12)CCCC3	-2.74	0	0	0	0	0	0	0
CC(C)Cn1cc(C(=O)NCC2CCCO2)c2c3ccccc3n(C)c2c1=O (stereo not given)	-5.92	0	0	-	0	2.51	0	0
COC(=O)C(C)n1cnc2c(nnn2-c2ccc(OC)cc2)c1=O (stereo not given)	0	0	0	0	0	0	-	-
